Molecules are shown by their SMILES. The panel holds about 83,000 compounds, 20% with a hit somewhere; the sample as a whole holds those more often.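 Single-dose data. Exposure time 48 hours. Values below 10 considered active.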 Values without a mark were called inactive. Activity calls are given as the source filed them.

What all share (experiment): NCI-60 one-dose screen, 48 h (100 = growth as untreated, 0 = no growth, -100 = all killed)
One assay has as its system SK-MEL-2 melanoma. The following applies: 10 µM unless noted.
The test system of a further assay is SN12C renal. The following applies: 10 µM unless noted.
For another assay, the system named is UO-31 renal. The following applies: 10 µM unless noted.
For another assay, the system named is TK-10 renal. The following applies: 10 µM unless noted.
The test system of the next assay is ACHN renal. The following applies: 10 µM unless noted.
The next assay has as its system CAKI-1 renal. The following applies: 10 µM unless noted.
For a further assay, the system named is A498 renal. The following applies: 10 µM.
For the next assay, the system named is HL-60(TB) leukemia. The following applies: 10 µM unless noted.
For the next assay, the system named is CCRF-CEM leukemia. The following applies: 10 µM unless noted.
For the next assay, the system named is MOLT-4 leukemia. The following applies: 10 µM unless noted.
For the next assay, the system named is SR leukemia. The following applies: 10 µM unless noted.
A further assay has as its system RPMI-8226 leukemia. The following applies: 10 µM unless noted.
A further assay deals with OVCAR-8 ovarian. The following applies: 10 µM unless noted.
For a further assay, the system named is OVCAR-5 ovarian. The following applies: 10 µM unless noted.
Another assay concerns OVCAR-4 ovarian. The following applies: 10 µM unless noted.
In another assay the test system is SK-OV-3 ovarian. The following applies: 10 µM unless noted.
For another assay, the system named is IGROV1 ovarian. The following applies: 10 µM unless noted.
A further assay deals with OVCAR-3 ovarian. The following applies: 10 µM unless noted.
The next assay has as its system HS 578T breast. The following applies: 10 µM unless noted.

As to `O=C([O][Hg][c]1ccccc1)c1ccccc1`, the growth in the assay on SK-MEL-2 melanoma is -33.3% (active); in the assay with SN12C renal it was -85.4% (active); with UO-31 renal it was -92.2% (active); in the assay with TK-10 renal, -86.5% (active); in the assay on ACHN renal, -90.5% (active); in the assay with CAKI-1 renal, -89.3% (active). In addition, the growth was 40.7% in the assay on A498 renal; -53.5% (active) with HL-60(TB) leukemia; -33.8% (active) with CCRF-CEM leukemia; -27.5% (active) in the assay with MOLT-4 leukemia; -7.13% (active) in the assay with SR leukemia; -36.7% (active) in the assay with RPMI-8226 leukemia. The growth in the assay with OVCAR-8 ovarian is -29% (active); in the assay on OVCAR-5 ovarian, -82.3% (active); with OVCAR-4 ovarian, -1.64% (active); in the assay on SK-OV-3 ovarian it was 64.9%; with IGROV1 ovarian, -64% (active); with OVCAR-3 ovarian, -94.4% (active). In addition, the growth in the assay with HS 578T breast was 12.9%.
For the molecule `Cc1cc(C)cc(Nc2nc3c(s2)CC[C@@]2(C)C3=CC[C@@H]3[C@@H]2CC[C@]2(C)C(=O)CC[C@@H]32)c1`, the growth in the assay with SK-MEL-2 melanoma is 54.9%; in the assay with SN12C renal it was 54.2%; with UO-31 renal it was 59.4%; with TK-10 renal, 77.6%; with ACHN renal it was 63.4%; in the assay with CAKI-1 renal, 47.4%. The growth in the assay with A498 renal was 78%; in the assay with HL-60(TB) leukemia it was 57.6%; in the assay on CCRF-CEM leukemia it was 3.37% (active); with MOLT-4 leukemia it was 10.3%; in the assay with SR leukemia it was 12.5%; with RPMI-8226 leukemia, 4.21% (active). Moreover, the growth in the assay on OVCAR-8 ovarian was 50.4%; in the assay on OVCAR-5 ovarian, 93.3%; in the assay on OVCAR-4 ovarian it was 70%; in the assay with SK-OV-3 ovarian, 79.8%; in the assay with IGROV1 ovarian, 85.2%; with OVCAR-3 ovarian, 23.8%. Moreover, the growth in the assay on HS 578T breast is 58.3%.
As to `COc1ccc(Nc2ccnc3cc(Cl)ccc23)cc1CN(CCCl)CCCl`, the growth was -46.7% (active) in the assay with SK-MEL-2 melanoma; 2.25% (active) in the assay on SN12C renal; -42.2% (active) in the assay with UO-31 renal; -37.5% (active) in the assay on TK-10 renal; -33.7% (active) in the assay on ACHN renal; -63.9% (active) in the assay with CAKI-1 renal. Besides, the growth with A498 renal was -47.5% (active); in the assay with HL-60(TB) leukemia, -22.3% (active); in the assay with CCRF-CEM leukemia, -6.67% (active); in the assay on MOLT-4 leukemia, -12.1% (active); in the assay on SR leukemia, -0.721% (active); with OVCAR-8 ovarian it was -39.3% (active). For the same molecule, the growth was -26.1% (active) in the assay with OVCAR-5 ovarian; -15.3% (active) in the assay with OVCAR-4 ovarian; 8.86% (active) with SK-OV-3 ovarian; -36% (active) in the assay with IGROV1 ovarian; -49.3% (active) in the assay with OVCAR-3 ovarian; -27.6% (active) with HS 578T breast.
As to `O=C(CC1(O)C(=O)Nc2ccc(Br)cc21)c1ccc(C(=O)NCC2CCC3(CC2)OOC2(CCCCC2)OO3)cc1` (stereo unspecified), the growth in the assay on SK-MEL-2 melanoma was 23.3%; in the assay on SN12C renal it was 59.1%; in the assay on UO-31 renal, -82.4% (active); in the assay on TK-10 renal, 72.5%; in the assay with ACHN renal, -40.8% (active); in the assay on CAKI-1 renal, 0.714% (active). Besides, the growth was 84.7% in the assay on A498 renal; -39.2% (active) with HL-60(TB) leukemia; -34.4% (active) in the assay on CCRF-CEM leukemia; -29.4% (active) with MOLT-4 leukemia; -38.7% (active) with SR leukemia; -27.4% (active) in the assay on RPMI-8226 leukemia. The growth in the assay on OVCAR-5 ovarian was 95.8%; in the assay on OVCAR-4 ovarian, 48.7%; with SK-OV-3 ovarian it was 70.6%; in the assay with IGROV1 ovarian, 14.8%; in the assay with OVCAR-3 ovarian, 8.92% (active); in the assay on HS 578T breast, 62.9%.
Turning to `CC12CCC3C(C=CC4=C(N)C(=O)CCC43C)C1CCC2=O` (stereo unspecified), the growth is 74.4% with SK-MEL-2 melanoma; 88.5% in the assay with SN12C renal; 64.6% with UO-31 renal; 85.6% with TK-10 renal; 88.2% with ACHN renal; 84.1% in the assay with CAKI-1 renal. Moreover, the growth in the assay on A498 renal was 99.2%; in the assay on HL-60(TB) leukemia, 52.5%; in the assay with CCRF-CEM leukemia, 6.62% (active); with MOLT-4 leukemia, 57.2%; with SR leukemia, -18.1% (active); with OVCAR-8 ovarian, 44%. In addition, the growth with OVCAR-5 ovarian was 108%; with OVCAR-4 ovarian it was 62%; with SK-OV-3 ovarian, 120%; in the assay on IGROV1 ovarian it was 49.5%; with OVCAR-3 ovarian, 64.6%; in the assay on HS 578T breast, 113%.
Take `O=C(NCCN1CC1)C(=O)NCCN1CC1`: the growth in the assay with SK-MEL-2 melanoma was 97.1%; with SN12C renal it was 87.3%; with UO-31 renal it was 96.4%; in the assay with TK-10 renal it was 83.6%; in the assay on ACHN renal it was 67.9%; in the assay on CAKI-1 renal, 20.9%. Also, the growth is 105% in the assay with A498 renal; 63.1% in the assay with HL-60(TB) leukemia; 56.8% with CCRF-CEM leukemia; 55.3% in the assay on MOLT-4 leukemia; 19% in the assay with SR leukemia; 98.5% in the assay with RPMI-8226 leukemia. The growth with OVCAR-8 ovarian was 69.3%; with OVCAR-5 ovarian it was 104%; in the assay on OVCAR-4 ovarian, 106%; in the assay with SK-OV-3 ovarian, 98%; in the assay on OVCAR-3 ovarian, 99.6%; with HS 578T breast, 107%.
Take `COC(=O)C1OC(Oc2ccc(N(CCCl)CCCl)cc2)C(OC(C)=O)C(OC(C)=O)C1OC(C)=O` (stereo unspecified): the growth in the assay with SK-MEL-2 melanoma is 109%; with SN12C renal, 62.4%; in the assay with UO-31 renal, 73.1%; in the assay on TK-10 renal, 92.5%; in the assay on ACHN renal, 27.4%; with CAKI-1 renal, 3.7% (active). The growth is 104% with A498 renal; 40.1% in the assay on HL-60(TB) leukemia; 37.2% in the assay on CCRF-CEM leukemia; 37.3% in the assay on MOLT-4 leukemia; 4.19% (active) in the assay on SR leukemia; 96.6% in the assay with RPMI-8226 leukemia. For the same molecule, the growth with OVCAR-8 ovarian was 84.8%; in the assay on OVCAR-5 ovarian, 90.4%; with OVCAR-4 ovarian, 87.7%; in the assay on SK-OV-3 ovarian it was 96.7%; with OVCAR-3 ovarian, 94.2%; in the assay with HS 578T breast, 102%.
Turning to `Cc1c(O)c(CN(CCCl)CCCl)cc(CN(CCCl)CCCl)c1O`, the growth in the assay with SK-MEL-2 melanoma was 110%; in the assay on SN12C renal, 72.9%; with UO-31 renal, 70.3%; with TK-10 renal, 100%; in the assay with ACHN renal, 42.5%; in the assay with CAKI-1 renal, 17.6%. In addition, the growth is 92.4% with A498 renal; 47.1% with HL-60(TB) leukemia; 41.8% with CCRF-CEM leukemia; 75.2% in the assay with MOLT-4 leukemia; 4.03% (active) in the assay on SR leukemia; 86.8% in the assay with RPMI-8226 leukemia. Moreover, the growth with OVCAR-8 ovarian is 90.4%; with OVCAR-5 ovarian, 97.9%; in the assay with OVCAR-4 ovarian, 83.9%; in the assay with SK-OV-3 ovarian, 102%; with IGROV1 ovarian it was 87.4%; in the assay on OVCAR-3 ovarian, 101%. Further, the growth with HS 578T breast was 86.3%.
For the molecule `CC(=O)[O][Hg][O]C(C)=O`, the growth is 90.3% in the assay on SK-MEL-2 melanoma; 106% in the assay with SN12C renal; 96.9% in the assay on UO-31 renal; 138% in the assay with TK-10 renal; 108% with ACHN renal; 92.3% in the assay on CAKI-1 renal. Also, the growth in the assay on A498 renal is 117%; in the assay on HL-60(TB) leukemia, 35.2%; in the assay on CCRF-CEM leukemia, 27.8%; in the assay on MOLT-4 leukemia, 84.8%; in the assay on SR leukemia it was 11.9%; in the assay on RPMI-8226 leukemia, 90.1%. Further, the growth with OVCAR-8 ovarian was 98.7%; in the assay on OVCAR-5 ovarian it was 115%; with OVCAR-4 ovarian, 94.3%; with SK-OV-3 ovarian, 97.8%; with IGROV1 ovarian, 53.2%; with OVCAR-3 ovarian, 34.5%. For the same molecule, the growth in the assay with HS 578T breast is 106%.

The values are drawn from PubChem BioAssay (NCI).
